Measured values as given in PubChem BioAssay.
Active and inactive are the calls of the source.

Columns and labels:
[1] = small molecules captured by biotinylated probe aFSTL3 – biochemical, small-molecule microarray, fluorescence 635/667, stem cell growth factor project, primary screen (AID 1064); conditions: higher = more signal;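 note: measures binding of the biotinylated anti-FSTL3 antibody to printed compounds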
[2] = binders from COS7 lysate, DM2A8 probe, primary screen, torsin A project, cell lysate, small-molecule microarray, fluorescence 635/667 (AID 1065); conditions: higher = more signal, COS7 lysate expressing mutant human TOR1A
[3] = small molecules captured by biotinylated probe aFGF2 – biochemical, small-molecule microarray, fluorescence 635/667, stem cell growth factor project, primary screen (AID 1067); conditions: higher = more signal;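 note: measures binding of biotinylated aFGF2 protein to printed compounds on slides; z-score merges feature fluorescence and signal-to-noise across triplicate slides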
[4] = small molecules captured by biotinylated probe aFGF10 – biochemical, small-molecule microarray, fluorescence 635/667, stem cell growth factor project, primary screen (AID 1071); conditions: higher = more signal;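 note: score merges 667 nm spot intensity and signal to noise from triplicate slides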
[5] = target: Neurogenic locus notch homolog protein 2 (Homo sapiens) (UniProt Q04721); test: small molecules binding Notch2 protein – biochemical, small-molecule microarray, 635 nm fluorescence, stem cell growth factors, primary screen (AID 1073); conditions: higher = more signal
[6] = target: Pro-neuregulin-1, membrane-bound isoform (Homo sapiens) (UniProt Q02297); test: small molecules binding neuregulin-1 protein – biochemical, small-molecule microarray, fluorescence 635/667, psychiatric disease protein project, primary screen (AID 1075); conditions: NRG1 binding, 635 nm fluorescence, higher = more signal;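 note: score combines 667 nm spot fluorescence with signal to noise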
[7] = tested on: Neuregulin-1 EGF-like domain; test: small molecules binding NRG1 EGF domain – biochemical, small-molecule microarray, 635 nm fluorescence, primary screen (AID 1081); conditions: higher = more signal;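 note: binding of the protein to compounds printed on small-molecule microarray slides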
[8] = FRG1 expression reporter modulators in myotubes – cell-based, C2C12 myotubes, firefly/Renilla luciferase, luminescence, FRG1 inhibition for FSHD, primary screen (AID 1084); conditions: FRG1 promoter luciferase, higher = more signal, called active from +8 up or from −8 down
[9] = small molecules captured by biotinylated probe aFST – biochemical, small-molecule microarray, fluorescence 635/667, stem cell growth factor project, primary screen (AID 1086); conditions: higher = more signal;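 note: score merges 667 nm fluorescence with signal-to-noise of each printed compound spot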
[10] = binders of probe aHhip on microarray, primary screen, stem cell growth factor project, biochemical, small-molecule microarray, fluorescence 635/667 (AID 1087); conditions: higher = more signal;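 note: score merges spot fluorescence at 667nm with spot signal to noise ratio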

Neurogenic locus notch homolog protein 2 (Homo sapiens), sequence (Q04721 whole entry, looked up, canonical isoform): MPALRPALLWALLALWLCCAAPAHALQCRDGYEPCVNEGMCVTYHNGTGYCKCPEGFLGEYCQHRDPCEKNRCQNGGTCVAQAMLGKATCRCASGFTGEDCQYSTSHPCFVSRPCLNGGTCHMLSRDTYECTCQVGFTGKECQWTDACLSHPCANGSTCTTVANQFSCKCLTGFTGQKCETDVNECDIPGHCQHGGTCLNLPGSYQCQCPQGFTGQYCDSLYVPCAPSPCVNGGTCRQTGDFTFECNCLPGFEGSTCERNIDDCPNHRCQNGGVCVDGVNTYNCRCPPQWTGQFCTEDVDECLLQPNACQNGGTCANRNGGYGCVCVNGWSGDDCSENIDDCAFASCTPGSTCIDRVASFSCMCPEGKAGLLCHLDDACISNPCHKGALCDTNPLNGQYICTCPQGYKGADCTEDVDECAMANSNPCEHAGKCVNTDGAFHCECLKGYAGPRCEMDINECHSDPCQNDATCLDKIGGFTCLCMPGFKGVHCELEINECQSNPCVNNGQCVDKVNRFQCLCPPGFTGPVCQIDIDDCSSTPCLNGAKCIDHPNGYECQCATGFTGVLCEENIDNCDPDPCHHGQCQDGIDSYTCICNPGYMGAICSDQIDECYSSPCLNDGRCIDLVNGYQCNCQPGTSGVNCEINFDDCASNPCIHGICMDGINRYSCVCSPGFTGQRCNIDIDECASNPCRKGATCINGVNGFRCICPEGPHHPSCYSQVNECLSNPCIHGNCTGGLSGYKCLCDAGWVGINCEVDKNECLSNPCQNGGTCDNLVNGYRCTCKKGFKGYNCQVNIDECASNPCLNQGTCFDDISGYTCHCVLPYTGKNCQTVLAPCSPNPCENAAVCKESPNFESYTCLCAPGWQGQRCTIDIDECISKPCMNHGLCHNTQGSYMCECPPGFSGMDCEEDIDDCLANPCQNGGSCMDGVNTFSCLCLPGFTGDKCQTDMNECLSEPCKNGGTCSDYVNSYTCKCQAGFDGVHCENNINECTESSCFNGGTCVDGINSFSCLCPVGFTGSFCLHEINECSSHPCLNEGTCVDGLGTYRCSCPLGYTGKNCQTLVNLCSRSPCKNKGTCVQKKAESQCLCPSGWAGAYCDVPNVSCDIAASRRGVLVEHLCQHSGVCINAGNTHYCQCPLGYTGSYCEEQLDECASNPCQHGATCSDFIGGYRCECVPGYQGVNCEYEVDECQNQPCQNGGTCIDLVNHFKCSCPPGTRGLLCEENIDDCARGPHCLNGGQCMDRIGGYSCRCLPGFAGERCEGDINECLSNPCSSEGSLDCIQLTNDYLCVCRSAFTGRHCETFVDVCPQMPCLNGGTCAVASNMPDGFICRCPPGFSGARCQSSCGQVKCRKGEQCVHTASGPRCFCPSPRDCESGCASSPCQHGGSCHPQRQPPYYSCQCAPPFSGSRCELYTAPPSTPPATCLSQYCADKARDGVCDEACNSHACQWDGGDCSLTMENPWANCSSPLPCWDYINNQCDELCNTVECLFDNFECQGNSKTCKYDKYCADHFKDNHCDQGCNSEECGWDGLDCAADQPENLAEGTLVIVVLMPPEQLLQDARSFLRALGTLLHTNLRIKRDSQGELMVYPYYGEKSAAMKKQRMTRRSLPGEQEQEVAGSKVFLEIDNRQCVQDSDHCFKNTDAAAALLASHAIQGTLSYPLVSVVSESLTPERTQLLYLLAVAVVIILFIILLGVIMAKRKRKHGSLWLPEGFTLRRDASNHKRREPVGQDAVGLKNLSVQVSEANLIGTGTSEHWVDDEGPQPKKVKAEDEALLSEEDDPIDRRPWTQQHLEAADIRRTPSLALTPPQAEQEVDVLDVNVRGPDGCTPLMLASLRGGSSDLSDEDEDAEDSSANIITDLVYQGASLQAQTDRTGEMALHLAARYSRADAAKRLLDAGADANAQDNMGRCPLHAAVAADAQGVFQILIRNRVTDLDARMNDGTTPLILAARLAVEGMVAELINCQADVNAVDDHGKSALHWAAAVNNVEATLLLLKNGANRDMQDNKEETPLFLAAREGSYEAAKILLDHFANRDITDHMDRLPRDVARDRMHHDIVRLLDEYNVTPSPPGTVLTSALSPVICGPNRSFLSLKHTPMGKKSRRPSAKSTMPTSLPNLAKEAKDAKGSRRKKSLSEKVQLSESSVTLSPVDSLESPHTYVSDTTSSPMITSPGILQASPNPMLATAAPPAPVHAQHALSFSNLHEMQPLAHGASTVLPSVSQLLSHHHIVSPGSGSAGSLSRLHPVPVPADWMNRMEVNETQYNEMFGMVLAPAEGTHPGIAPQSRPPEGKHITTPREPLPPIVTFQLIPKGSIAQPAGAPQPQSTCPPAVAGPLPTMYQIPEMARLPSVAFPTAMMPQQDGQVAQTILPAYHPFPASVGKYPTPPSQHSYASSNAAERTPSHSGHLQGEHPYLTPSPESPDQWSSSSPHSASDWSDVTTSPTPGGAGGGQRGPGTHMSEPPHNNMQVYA
Pro-neuregulin-1, membrane-bound isoform (Homo sapiens), sequence (Q02297 whole entry, looked up, the tested form may be a part, canonical isoform): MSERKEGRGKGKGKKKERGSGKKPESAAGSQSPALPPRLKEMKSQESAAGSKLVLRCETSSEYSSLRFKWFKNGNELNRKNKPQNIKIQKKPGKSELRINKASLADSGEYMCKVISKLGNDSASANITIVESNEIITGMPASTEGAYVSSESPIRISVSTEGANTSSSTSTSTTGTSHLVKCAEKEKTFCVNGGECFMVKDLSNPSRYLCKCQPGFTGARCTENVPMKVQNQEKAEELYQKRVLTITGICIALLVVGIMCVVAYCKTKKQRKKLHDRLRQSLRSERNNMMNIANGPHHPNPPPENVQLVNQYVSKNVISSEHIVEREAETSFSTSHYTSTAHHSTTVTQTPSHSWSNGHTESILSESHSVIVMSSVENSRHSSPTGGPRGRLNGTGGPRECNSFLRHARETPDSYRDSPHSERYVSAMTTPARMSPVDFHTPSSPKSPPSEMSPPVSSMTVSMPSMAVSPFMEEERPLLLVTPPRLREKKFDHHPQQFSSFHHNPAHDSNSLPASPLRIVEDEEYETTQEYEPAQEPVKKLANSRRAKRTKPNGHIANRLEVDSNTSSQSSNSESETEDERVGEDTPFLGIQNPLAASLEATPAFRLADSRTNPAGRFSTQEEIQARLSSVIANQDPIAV

Row | SMILES | composite z-score [1] | composite z-score [2] | composite z-score [3] | composite z-score [4] | composite z-score [5] | composite z-score [6] | composite z-score [7] | z-score [8] | composite z-score [9] | composite z-score [10]
1 | C=CCNC(=O)[C@@H]1[C@H]2C(=O)O[C@H](c3ccccc3)[C@H](c3ccccc3)N2[C@H](c2ccccc2OCCO)[C@@]12C(=O)Nc1ccc(C#CCCO)cc12 | -0.501 | 0.143 | 0.0013 | 0.0379 | 0.611 | 0.99 | 1.19 | -0.452 (inactive) | 0.954 | 0.154
2 | CCOC(=O)C1=CC[C@@H](c2ccccc2F)N(S(=O)(=O)c2ccc(C)cc2)[C@H]1c1ccccc1 | -0.419 | -0.0956 | -0.0253 | 0.765 | 1.46 | 0.65 | 0.677 | -3.46 (inactive) | 0.789 | -0.11
3 | COc1ccc([Si](C)(C)[C@@H]2[C@@H](CCO)O[C@]3(C(=O)N(Cc4ccccc4)c4ccc(N5C(=O)c6cccc7cccc5c67)cc43)[C@H]2C)cc1 | 0.107 | -0.908 | -0.0729 | -0.086 | -0.0923 | 0.367 | 0.609 | 0.0135 (inactive) | -0.175 | -0.271
4 | CCCCCN1CC=CC23O[C@@H]4/C=C\CCC(C)OC(=O)C4[C@H]2C(=O)N(C(CO)C(C)C)[C@@H]3C1=O (stereo not given in full) | -1.2 | -0.456 | -0.245 | -0.246 | -0.406 | 1.21 | 1.38 | -0.23 (inactive) | -0.592 | -0.457
5 | CC[C@@H]1C=C(C(=O)O)[C@H](c2ccccc2)N1S(=O)(=O)c1ccc(C)cc1 | 0.262 | 0.577 | 0.0663 | 0.829 | 1.53 | 1.19 | 1.38 | -1.24 (inactive) | 0.635 | -0.0296
6 | COCCOC(=O)N1C(=O)[C@@]2(c3cc(C#CCCO)ccc31)[C@H](C(=O)Nc1nc3ccccc3s1)[C@H]1C(=O)O[C@H](c3ccccc3)[C@H](c3ccccc3)N1[C@@H]2c1ccc(O)cc1 | -0.223 | 0.9 | -0.0403 | 0.83 | 1.53 | 1.07 | 0.72 | -0.948 (inactive) | 0.346 | 0.0505
7 | CC(C)C(CO)N1C(=O)[C@@H]2[C@H]3C(=O)OCC=C[C@H]3OC23C=CCN(c2ccc(Cl)cc2)C(=O)[C@@H]13 (stereo not given in full) | -0.0597 | -0.61 | -0.141 | -0.385 | -0.659 | -0.7 | 0.436 | -0.459 (inactive) | -0.243 | -0.313
8 | CCCNC(=O)[C@@]1(C)c2ccccc2C(=O)N(c2ccc(C)cn2)[C@H]1c1ccc(CO)cc1 | 0.294 | 0.0231 | -0.0692 | -0.281 | 0.0657 | 0.638 | 0.781 | 0.683 (inactive) | -0.215 | -0.219
9 | COC(=O)[C@@]1(Cc2ccc(OC)cc2)[C@H]2c3cc(C(=O)N(C)C)n(Cc4ccc(C)o4)c3C[C@H]2CN1C(=O)c1ccccc1 | 0.429 | -0.342 | 0.0807 | 0.423 | 1.61 | 1.85 | 1.24 | -0.472 (inactive) | 1.16 | 1.48
10 | CCCNC(=O)[C@@H]1c2ccccc2C(=O)N(Cc2ccc(OC(F)(F)F)cc2)[C@H]1c1ccc(CO)cc1 | 0.193 | -0.392 | 0.0295 | 0.0505 | 0.634 | 0.33 | 1.24 | -1.88 (inactive) | 0.0347 | -0.0237
11 | COc1ccc([Si](C)(C)[C@@H]2[C@@H](CCO)O[C@]3(C(=O)N(Cc4cccc(NC(=O)[C@H](C)O)c4)c4ccccc43)[C@H]2C)cc1 | -0.328 | 0.263 | -0.053 | 1.23 | 0.487 | 1.07 | 1.14 | -3.53 (inactive) | 0.146 | -0.249
12 | CCCC=C(CCC)[C@@H](NS(=O)(=O)c1ccc(C(F)(F)F)cc1)c1ccccc1 | -0.0179 | -0.0296 | 0.143 | -0.0601 | 0.0998 | -0.152 | 0.428 | 1.75 (inactive) | 0.302 | 0.37
13 | CS(=O)(=O)CCOC(=O)C1=CC(c2ccc(CO)cc2)=CC(C2CC2)N(Cc2sc3ccccc3c2Cl)C=C1C(=O)OCCS(C)(=O)=O (stereo not given) | -0.0385 | 0.569 | -0.0746 | 0.165 | 0.87 | 1.77 | 0.962 | -1.06 (inactive) | 0.223 | 0.316
14 | COC(=O)[C@@]1(Cc2ccccc2)[C@H]2c3cc(C(=O)N(C)C)n(Cc4ccc(C)o4)c3C[C@H]2CN1C(=O)c1ccccc1 | 1.97 | 0.6 | 0.632 | 0.685 | 1.36 | 1.47 | 1.15 | 0.495 (inactive) | 1.91 | 0.414
15 | C=C[C@@H](OC)[C@H](OC(=O)Nc1ccc(OC)cc1)c1ccc(O)c(F)c1 | -0.122 | 1.6 | -0.142 | -0.528 | -1.25 | 0.749 | 1.15 | 3.87 (inactive) | -0.39 | -0.0994
16 | [N-]=[N+]=Nc1ccccc1C[C@]1(C(=O)O)COC(c2ccc(OCCCO)cc2)=N1 | 0.326 | -1.1 | -0.11 | 0.518 | 0.194 | 0.614 | 1.19 | 5.78 (inactive) | 0.205 | 0.419
17 | CC(C)[Si]1(C(C)C)OCc2cc(C3CC3)nc(-c3ccc(Oc4ccccc4)cc3)c21 | -0.0872 | -0.502 | -0.207 | -0.18 | -0.393 | -0.65 | -0.791 | -0.343 (inactive) | -0.15 | -0.469
18 | CC1CC/C=C\[C@H]2OC34C=CCN(C(C)C)C(=O)[C@H]3N(CCO)C(=O)[C@@H]4C2C(=O)O1 (stereo not given in full) | 0.689 | 0.987 | -0.159 | -0.228 | -1.19 | 1.08 | 1.23 | 0.0746 (inactive) | -0.662 | -0.134
19 | [N-]=[N+]=NCc1ccccc1[C@@H]1OC(c2ccc(OCCCO)cc2)=N[C@]1(CCS(=O)(=O)c1ccccc1)C(=O)O | 0.561 | -0.0845 | 0.0116 | 0.396 | 0.797 | 1.92 | 0.733 | 5.28 (inactive) | 0.641 | -0.0994
20 | CN(C)C(=O)[C@]1(CCC(=O)OC(C)(C)C)N=C(c2ccc(OCCCO)cc2)O[C@@H]1c1ccccc1CN=[N+]=[N-] | 0.292 | 1.28 | 0.485 | 0.488 | 0.934 | 1.89 | 1.15 | 3.58 (inactive) | 1.34 | -0.476
21 | CCOC(=O)C1=C[C@@H](c2ccccc2)N(S(=O)(=O)c2ccc(C)cc2)[C@H]1c1ccc(OC)cc1 | 0.0896 | 0.733 | 0.479 | 0.848 | 1.61 | 1.02 | 1 | -2.76 (inactive) | 1.14 | 0.554
22 | CCOC(=O)C1=CC[C@@H](c2ccccc2)N(S(=O)(=O)c2ccc(C)cc2)[C@H]1c1ccccc1 | 0.322 | 0.13 | -0.0073 | 0.296 | 1.37 | 0.334 | 0.628 | -2.4 (inactive) | 0.77 | -0.265
23 | C#Cc1cc2ccccc2oc1=O | 0.985 | -0.109 | 0.153 | -0.232 | -1.81 | 0.785 | 1.29 | 1.35 (inactive) | -0.839 | -0.14
24 | O[C@@H](Cc1ccccc1)[C@@H](/C=C/C1CC1)N(CC#Cc1ccccc1)Cc1ccccc1Br | 1.53 | -0.614 | -0.157 | -0.763 | -0.836 | -0.0422 | -0.0401 | -0.507 (inactive) | -0.221 | -0.19
25 | CCCC=C(CCC)[C@@H](NC(=O)c1cccs1)c1ccc(C(=O)OC)cc1 | 2.23 | 0.392 | 0.905 | 1.1 | 0.592 | 0.028 | 0.648 | 0.874 (inactive) | 2.61 | 1.39
26 | O=C(NCCN1CCOCC1)[C@@H]1c2ccccc2C(=O)N(Cc2ccccc2Cl)[C@H]1c1ccc(CO)cc1 | -0.138 | -0.483 | -0.15 | -0.758 | -0.922 | 0.923 | 1.32 | -2.41 (inactive) | 0.263 | -0.391
27 | COc1ccc([Si](C)(C)[C@H]2[C@H](CC(=O)N3Cc4ccccc4C[C@H]3CO)O[C@@]3(C(=O)N(Cc4ccc(N5CCOC5=O)cc4)c4ccccc43)[C@@H]2C)cc1 | -0.315 | 0.443 | -0.0583 | 0.345 | 0.236 | 0.744 | 1.1 | -4.08 (inactive) | 0.315 | -0.0296
